Sampled rows, rich in hits. Any-hit rate of the full collection: about 4.7%.
D1 agonist = human D1 receptor agonism. HEK293 T-REx D1 cells, calcium flux, agonist mode. activation, % at 2 µM. 360,000 compounds, 1% hits
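Tetracycline-induced HEK293 TREx D1 cells, force-coupled to calcium signalling, were dye-loaded with a no-wash calcium kit. Compound was pin-added after a 10 s baseline. Fluorescence was read kinetically at 1 cycle/s for 180 s, with calcium rises flagged as agonism.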
D1 antag = blocks dopamine activation of the human D1 receptor; P21728; activity change, negative = inhibition, % at 10 µM; HEK293 TREx D1 cells, calcium flux, dopamine EC80; stronger effect = lower value; 360,000 compounds, 3.2% hits; in the data active = activity change below about -30%
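Compound effects on dopamine-evoked calcium signalling were measured in tetracycline-induced HEK293 Trex D1 cells. Dopamine at EC80 followed a 180 s compound pre-read, and fluorescence was tracked kinetically for 180 s more.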
TRHR enhancer-1 = allosterically enhances the human TRH receptor | P34981 | TRHR cells, fluo-8 calcium fluorescence, EC20 TRH enhancement | enhancement, % at 2 µM | 360,000 compounds, 0.66% hits | AID 493056; in the data active = enhancement above about 30%
Target sequence (P34981 whole entry, looked up): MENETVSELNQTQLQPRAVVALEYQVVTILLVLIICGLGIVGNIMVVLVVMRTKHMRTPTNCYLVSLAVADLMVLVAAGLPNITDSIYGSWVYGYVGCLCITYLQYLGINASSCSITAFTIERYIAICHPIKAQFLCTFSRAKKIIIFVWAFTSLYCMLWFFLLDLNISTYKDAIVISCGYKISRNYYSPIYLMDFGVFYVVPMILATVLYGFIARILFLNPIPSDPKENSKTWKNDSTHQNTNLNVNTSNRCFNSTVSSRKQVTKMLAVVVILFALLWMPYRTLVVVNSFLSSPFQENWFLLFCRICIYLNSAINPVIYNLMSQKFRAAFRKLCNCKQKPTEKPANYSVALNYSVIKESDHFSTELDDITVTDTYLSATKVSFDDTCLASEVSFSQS
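Enhancer read-out: after compound pinning and an initial kinetic agonist-mode read, an EC20 of TRH (10 nM final) was injected and fluo-8 calcium signal (Ex 480/Em 530) followed at 1 s/cycle for 100 cycles in TRHR-expressing cells.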
TRHR agonist-1 = TRH receptor (human) agonism; P34981; activation, % at 2 µM; TRHR cells, calcium flux fluo-8, FDSS agonist mode; 360,000 compounds, 0.18% hits
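TRHR-expressing cells, plated overnight in medium with 10% serum, were loaded with fluo-8 calcium dye at room temperature. After a 10 s baseline, library compound was pin-added and calcium release was recorded kinetically (ex 480/em 530) as agonist response.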
D1 PAM = potentiators of human D1 dopamine receptor; HEK293 TREx D1 cells, calcium flux, dopamine EC20 potentiation; potentiation, % at 10 µM; 360,000 compounds, 0.036% hits; AID 504651; in the data active = potentiation above about 30%
TRHR enhancer-2 = human TRH receptor allosteric enhancement confirmation | shares compounds with TRHR enhancer-1 | TRH receptor cell assay, enhancer confirmation qHTS | activity change, negative = inhibition, % at 46.1 µM | 970 tested, under 10 active; active = well fitted curve in the direction sought with a large enough effect; inconclusive = small, poorly fitted or top-dose-only effect, or another doubt; inactive = no such curve, though single readings can be large; an effect the other way counts as inactive or inconclusive;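 also: compound effect scored on response to added TRH at EC20 of 10 nM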
TRHR agonist-2 = confirmation of human TRH receptor agonists; shares compounds with TRHR enhancer-1; TRHR-expressing cells, agonist activation read-out; Potency, µM (top dose mostly 46.1 µM), actives largely listed as activators; 970 compounds, 8% hits; AID 493078; active = well fitted curve in the direction sought with a large enough effect; inconclusive = small, poorly fitted or top-dose-only effect, or another doubt; inactive = no such curve, though single readings can be large; an effect the other way counts as inactive or inconclusive; also: nearly all actives have a fitted effect of over 75% in size
Hits are given with their value; . = inactive; ? = inconclusive; / = no result given. Rule as the data show it, unless noted: active = activation above about 30%; inactive = the rest.

SMILES	D1 agonist	D1 antag	TRHR enhancer-1	TRHR agonist-1	D1 PAM	TRHR enhancer-2	TRHR agonist-2
O=C(Nc1ccc(Cl)c(Cl)c1)N(Cc1c[nH]c2ccccc12)C1CCCCC1	.	.	.	.	.	/	/
CCOc1ccc(-c2c(C)nn3c(C)c(C(=O)NCc4cccc(OC)c4)cnc23)cc1OCC	.	.	.	.	.	/	/
COc1ccc(CCN2C(=O)N(c3cccc(C)c3)C(=O)C2CC(=O)Nc2ccccc2)cc1OC (configuration not stated)	.	.	.	.	.	/	/
O=S(=O)(c1cccc(S(=O)(=O)N2CCC(N3CCCCC3)CC2)c1)N1CCOCC1	.	.	49.1	.	.	.	.
COc1ccc(-c2nn(CCC(=O)O)cc2/C=C2\SC(N)=NC2=O)cc1OC	.	.	.	.	.	/	/
Cc1ccc(N2CCN(C(=O)c3cc(C(=O)c4ccccc4C)c[nH]3)CC2)c(C)c1	.	.	86.4	.	/	.	.
CCc1ccc(NC(=O)CN2C(=O)c3ccccc3Sc3ccc(C(=O)N4CCCC4)cc32)cc1	.	.	.	.	.	/	/
Clc1ccc(C2=NNC(=NCc3ccccc3)SC2)cc1	.	.	.	.	.	/	/
Cc1ccc(S(=O)(=O)NCC(=O)N(CC(=O)NCc2ccco2)Cc2ccccc2)cc1	.	.	.	.	.	/	/
NC(=O)c1nsc(C(=O)N(c2ccccc2)C(C(=O)NC2CCCCC2)c2ccc(O)cc2)c1N (configuration not stated)	.	.	.	.	.	/	/
Cc1cccc(OCCNS(=O)(=O)c2ccc(Cl)cc2)c1	.	.	51	.	.	.	.
COc1ccccc1C(=O)Nc1ccnn1C1CCN(C/C=C/c2ccc(F)cc2)CC1	.	-32	47	.	.	.	.
O=C(NCc1ccccc1)c1nnc(Cc2cccc(F)c2)o1	.	.	.	.	.	/	/
COc1ccc(NC(=O)c2ccc(-c3nn(C)c(=O)c4ccccc34)cc2)cc1	.	.	44	.	.	.	.
O=C(CSc1nc2ccccc2s1)N1c2ccccc2Sc2ccc(C(F)(F)F)cc21	.	.	58.4	.	.	.	.
Cc1cccc(C(=O)N/N=C/c2cc(Br)c(Br)o2)c1	.	-58.6	54.2	.	.	.	.
O=C(Cc1ccc(Cl)cc1Cl)Nc1ccc(OC(F)F)c(Cl)c1	.	.	.	.	.	/	/
CCc1cccc2sc(NC(=O)C3CC3)nc12	.	.	42	.	.	.	?
COC(=O)Cn1cccc1C(=O)c1ccccc1	.	.	.	.	.	/	/
NC(=O)COC(=O)c1c2c(nc3ccccc13)CCCCC2	.	.	49.3	.	.	.	.
CSCCCNC(=S)Nc1ccc(N2CCOCC2)cc1	.	.	43	.	.	.	.
CC1Cc2cc(/C(O)=C3/C(=O)C(=O)N(CCN4CCOCC4)C3c3ccc(N(C)C)cc3)ccc2O1 (configuration not stated)	.	.	41.9	.	.	.	.
COc1ccc(-c2cc(C(F)(F)F)c3c(n2)sc2c(O)cc(=O)[nH]c23)c(OC)c1	41.6	.	.	34.5	.	.	?
Cc1ccc(-c2c(C)sc3nc[nH]c(=O)c23)cc1C	.	-35	47	.	.	.	.
CC(C)C[C@H](NC(=O)OC(C)(C)C)C(=O)N/N=C/c1ccc2nccnc2c1	.	.	53.2	.	.	.	.
SMILES	D1 agonist	D1 antag	TRHR enhancer-1	TRHR agonist-1	D1 PAM	TRHR enhancer-2	TRHR agonist-2
CCOc1ccc(N=C2NC(=O)C(CC(=O)O)S2)cc1 (configuration not stated)	.	.	53	.	.	.	.
O=C(O)C1CC=CCC1C(=O)NCCCN1CCCC1=O (configuration not stated)	.	.	45.2	.	.	.	.
O=C(CCS(=O)(=O)c1ccc(F)cc1)N1CCOCC1	.	.	.	.	.	/	/
COc1ccc2c(CNCc3ccccc3OC)c(C(=O)O)n(Cc3ccc(F)cc3Cl)c2c1	.	.	.	.	.	/	/
Cc1ccc(CNC(=O)c2cnc(N3CCCCC3)c3ccccc23)cc1	.	.	.	.	.	/	/
CN(C)CCCNc1oc(-c2ccccc2Cl)nc1S(=O)(=O)c1ccc(F)cc1	.	.	57	.	.	?	?
CCc1noc(C)c1C(=O)Nc1nc2c(C)cccc2s1	.	.	56	.	.	.	.
Cc1csc(N2CCCC2=O)n1	.	.	41.4	.	.	.	.
NC(=O)C1CCN(C(=O)c2ccc3ccccc3c2)CC1	.	.	.	.	.	/	/
CCCNC(=O)C1CCC(Cn2c(=O)c3sccc3n(CC(=O)N3CCCC(C)C3)c2=O)CC1 (configuration not stated)	.	.	.	.	.	/	/
CCCOC(=O)CSc1nnc2ccc3ccccc3n12	.	.	.	.	.	/	/
O=S(=O)(NC1CCCC(NS(=O)(=O)c2c(F)cccc2F)C1)c1ccc2c(c1)OCCO2 (configuration not stated)	.	.	.	.	.	/	/
COc1cccc(CNC(=O)c2cc(=O)[nH]c3ccc(S(=O)(=O)N4CCCC4)cc23)c1	.	.	.	.	.	/	/
COc1cc(CNC(C)(C)CO)ccc1OCC(=O)NC(C)(C)C	.	.	.	.	.	/	/
Cc1ccc(S(=O)(=O)/N=C2\C=C(Nc3cccc(C(=O)O)c3)C(=O)c3ccccc32)c(C)c1	.	.	60.6	.	.	.	.
Nn1c(N2CCCCC2)nc2ccccc21	.	.	71	.	.	.	.
O=c1[nH]c2ccc(NCc3ccc(-c4ccc(Br)cc4)o3)cc2[nH]1	.	.	.	.	.	/	/
Cn1c(SCC(=O)NCc2ccco2)nnc1-c1ccc(S(=O)(=O)N2CCOCC2)cc1	.	.	47	.	.	.	.
CN(CC(=O)Nc1cccc(F)c1)C(=O)c1ccc(-c2cccc(C(F)(F)F)c2)o1	.	.	.	.	.	/	/
Cc1cccc(NS(=O)(=O)c2ccc(C)c(C(=O)NCC(c3cccs3)N(C)C)c2)c1 (configuration not stated)	.	.	42.3	.	.	.	.
CCCCC(=O)N(c1ccc(C(=O)O)cc1)c1nc(-c2ccc(Cl)cc2)c(CC)s1	.	.	63	.	.	.	?
O=C(NC1CCCCC1)C(c1ccc2ncccc2c1)N(Cc1ccccc1)C(=O)c1cccs1 (configuration not stated)	.	.	59.1	.	.	.	.
COc1ccccc1CNC(=O)c1cccc(S(=O)(=O)N2CCCC2)c1	.	.	.	.	.	/	/
COc1ccc(C2C(C#N)=C(N)Oc3cc(N)ccc32)cc1 (configuration not stated)	.	.	63	.	.	.	.

Compound activity from PubChem.
